Common to all, as to assay: log2 fold change, soluble protein after heating vs DMSO (PISA); higher = thermal stabilisation; K562 cells, 10 uM, 30 min; active = over 0.2 and 3.5 SD of the protein, either way, in both replicates (recomputed)
Compound in assay [1]: NC(=O)Nc1cc(-c2cccc(F)c2)sc1C(=O)N[C@H]1CCCNC1
In a few lines: (§1)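 Quantification of soluble protein used TMTpro 16plex LC-MS/MS, with channel sums equalised. Samples were the supernatant after 21,000xg for 90 min of pooled aliquots from K562 cells (2×10^6 cells/mL) treated with 10 μM compound for 30 min, heated for 3 min over 48°C-58°C, and extracted in PBS with 0.5% NP-40 at 4°C. Values, from duplicates, describe thermal stability against control samples on a log2 fold-change scale.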

Compound in assay [2]: NC(=O)c1cnc(N[C@@H]2CCCC[C@@H]2N)nc1Nc1cccc(-n2nccn2)c1
In a few lines: as §1

Compound in assay [3]: NC1(c2ccc(-c3nc4ccn5c(=O)[nH]nc5c4cc3-c3ccccc3)cc2)CCC1
In a few lines:
as §1

Compound in assay [4]: NCC(=O)Nc1ccc(-n2nc(C(F)(F)F)cc2-c2ccc3c(ccc4ccccc43)c2)cc1
The procedure, abridged:
as §1

Compound in assay [5]: Nc1ccccc1NC(=O)c1ccc(CNC(=O)OCc2cccnc2)cc1 [entinostat]
In a few lines:
as §1

Compound in assay [6]: O=C(CCCCCCC(=O)Nc1ccccc1)NO [vorinostat]
The procedure, abridged: as §1

Compound in assay [7]: O=C(CCCCCCNC(=O)c1cnc(N(c2ccccc2)c2ccccc2Cl)nc1)NO [citarinostat]
In a few lines:
as §1

Compound in assay [8]: O=C(O)c1ccc2c(c1)nc(Nc1cccc(Cl)c1)c1ccncc12 [silmitasertib]
In a few lines: as §1

Compound in assay [9]: O=C1NC(=O)C(c2cnc3ccccn23)=C1c1cn2c3c(cc(F)cc13)CN(C(=O)N1CCCCC1)CC2
The procedure, abridged: as §1

Compound in assay [10]: c1cc(OCCN2CCCCC2)cc(-c2n[nH]c3ccc(-c4nnc[nH]4)cc23)c1
The procedure, abridged:
as §1

Compound in assay [11]: c1cn2cc(-c3ccc4cn[nH]c4c3)nc(Nc3ccc(N4CCOCC4)cc3)c2n1 [entospletinib]
The procedure, abridged: as §1

Targets with a hit are over-represented here; the source holds about 7,900 in all. About 0.6% of all pairs of compound and target were hits. Unmarked numbers belong to inactive results.

This note sets out measurements from the supplement of paper PMC10849652.

UniProt P55196, sequence (P55196 whole entry, looked up): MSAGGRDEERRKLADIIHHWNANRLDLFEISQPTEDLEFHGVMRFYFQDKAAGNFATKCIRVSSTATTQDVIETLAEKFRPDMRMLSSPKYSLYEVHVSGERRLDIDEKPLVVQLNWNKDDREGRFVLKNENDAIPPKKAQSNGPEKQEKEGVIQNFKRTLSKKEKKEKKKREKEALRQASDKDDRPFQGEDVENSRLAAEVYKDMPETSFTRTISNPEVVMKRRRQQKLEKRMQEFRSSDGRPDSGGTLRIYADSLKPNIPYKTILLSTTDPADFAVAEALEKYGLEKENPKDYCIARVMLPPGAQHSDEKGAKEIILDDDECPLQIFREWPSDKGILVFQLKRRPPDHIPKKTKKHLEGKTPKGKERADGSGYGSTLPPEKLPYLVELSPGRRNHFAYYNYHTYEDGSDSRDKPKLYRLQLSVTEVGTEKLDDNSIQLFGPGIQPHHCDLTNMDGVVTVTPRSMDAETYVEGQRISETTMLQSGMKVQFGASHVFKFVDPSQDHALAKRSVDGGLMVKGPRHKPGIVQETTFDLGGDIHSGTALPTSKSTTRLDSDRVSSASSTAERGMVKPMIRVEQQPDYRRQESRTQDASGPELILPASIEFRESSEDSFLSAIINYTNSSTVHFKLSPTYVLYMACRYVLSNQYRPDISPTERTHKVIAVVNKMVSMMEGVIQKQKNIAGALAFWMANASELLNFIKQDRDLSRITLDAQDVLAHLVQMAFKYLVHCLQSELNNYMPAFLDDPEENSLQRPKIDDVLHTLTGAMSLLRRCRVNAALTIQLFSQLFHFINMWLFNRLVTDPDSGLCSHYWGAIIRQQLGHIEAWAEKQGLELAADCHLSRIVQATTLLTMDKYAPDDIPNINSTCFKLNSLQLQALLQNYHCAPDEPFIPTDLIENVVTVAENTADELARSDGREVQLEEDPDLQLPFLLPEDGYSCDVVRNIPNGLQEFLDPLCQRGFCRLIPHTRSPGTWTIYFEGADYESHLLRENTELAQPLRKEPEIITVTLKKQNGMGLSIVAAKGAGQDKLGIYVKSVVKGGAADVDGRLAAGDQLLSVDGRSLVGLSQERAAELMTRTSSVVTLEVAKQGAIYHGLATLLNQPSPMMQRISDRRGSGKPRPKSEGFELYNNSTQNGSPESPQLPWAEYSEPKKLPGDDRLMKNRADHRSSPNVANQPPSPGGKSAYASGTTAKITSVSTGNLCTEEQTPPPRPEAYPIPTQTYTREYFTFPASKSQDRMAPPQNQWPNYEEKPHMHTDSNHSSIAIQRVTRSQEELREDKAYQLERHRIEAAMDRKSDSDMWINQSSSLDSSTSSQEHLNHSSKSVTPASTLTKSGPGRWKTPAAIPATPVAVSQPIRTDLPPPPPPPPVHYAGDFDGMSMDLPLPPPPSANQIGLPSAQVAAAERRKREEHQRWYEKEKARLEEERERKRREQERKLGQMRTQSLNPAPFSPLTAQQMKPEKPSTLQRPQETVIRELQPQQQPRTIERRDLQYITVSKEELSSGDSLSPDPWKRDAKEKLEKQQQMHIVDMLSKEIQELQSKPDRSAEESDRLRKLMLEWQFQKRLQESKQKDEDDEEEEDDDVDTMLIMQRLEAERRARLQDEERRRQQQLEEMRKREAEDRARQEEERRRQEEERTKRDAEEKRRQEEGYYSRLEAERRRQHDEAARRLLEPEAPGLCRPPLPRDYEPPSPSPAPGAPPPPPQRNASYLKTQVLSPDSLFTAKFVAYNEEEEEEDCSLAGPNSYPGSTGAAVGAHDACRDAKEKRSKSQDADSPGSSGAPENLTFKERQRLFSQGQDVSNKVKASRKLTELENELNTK
UniProt Q9ULX6, sequence (Q9ULX6 whole entry, looked up): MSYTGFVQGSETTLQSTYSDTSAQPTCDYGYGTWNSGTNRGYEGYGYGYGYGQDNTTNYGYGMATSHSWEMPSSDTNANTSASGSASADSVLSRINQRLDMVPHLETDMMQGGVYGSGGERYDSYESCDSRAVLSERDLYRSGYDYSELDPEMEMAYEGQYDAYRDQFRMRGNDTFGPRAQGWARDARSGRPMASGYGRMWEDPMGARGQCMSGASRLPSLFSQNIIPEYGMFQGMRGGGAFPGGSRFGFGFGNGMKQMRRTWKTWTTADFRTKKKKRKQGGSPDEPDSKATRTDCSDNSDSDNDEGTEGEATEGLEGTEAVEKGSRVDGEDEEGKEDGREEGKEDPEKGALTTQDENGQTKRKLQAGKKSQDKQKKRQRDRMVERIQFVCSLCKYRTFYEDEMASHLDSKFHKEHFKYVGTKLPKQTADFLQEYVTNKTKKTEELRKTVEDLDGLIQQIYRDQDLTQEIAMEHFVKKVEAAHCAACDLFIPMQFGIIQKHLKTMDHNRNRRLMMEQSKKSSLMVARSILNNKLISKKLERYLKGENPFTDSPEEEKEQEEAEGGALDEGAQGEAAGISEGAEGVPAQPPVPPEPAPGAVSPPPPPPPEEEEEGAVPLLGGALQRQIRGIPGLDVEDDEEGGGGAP
UniProt P42330, sequence (P42330 whole entry, looked up): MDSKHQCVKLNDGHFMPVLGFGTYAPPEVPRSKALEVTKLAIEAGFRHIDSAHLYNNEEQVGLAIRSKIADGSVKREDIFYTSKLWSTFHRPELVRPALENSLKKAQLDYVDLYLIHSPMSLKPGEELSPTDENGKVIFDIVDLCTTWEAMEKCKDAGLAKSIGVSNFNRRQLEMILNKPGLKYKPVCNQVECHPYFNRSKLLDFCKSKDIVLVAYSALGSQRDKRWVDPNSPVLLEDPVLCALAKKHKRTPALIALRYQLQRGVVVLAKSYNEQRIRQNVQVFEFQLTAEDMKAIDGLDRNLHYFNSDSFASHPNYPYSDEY
UniProt Q9UKV5, sequence (Q9UKV5 whole entry, looked up): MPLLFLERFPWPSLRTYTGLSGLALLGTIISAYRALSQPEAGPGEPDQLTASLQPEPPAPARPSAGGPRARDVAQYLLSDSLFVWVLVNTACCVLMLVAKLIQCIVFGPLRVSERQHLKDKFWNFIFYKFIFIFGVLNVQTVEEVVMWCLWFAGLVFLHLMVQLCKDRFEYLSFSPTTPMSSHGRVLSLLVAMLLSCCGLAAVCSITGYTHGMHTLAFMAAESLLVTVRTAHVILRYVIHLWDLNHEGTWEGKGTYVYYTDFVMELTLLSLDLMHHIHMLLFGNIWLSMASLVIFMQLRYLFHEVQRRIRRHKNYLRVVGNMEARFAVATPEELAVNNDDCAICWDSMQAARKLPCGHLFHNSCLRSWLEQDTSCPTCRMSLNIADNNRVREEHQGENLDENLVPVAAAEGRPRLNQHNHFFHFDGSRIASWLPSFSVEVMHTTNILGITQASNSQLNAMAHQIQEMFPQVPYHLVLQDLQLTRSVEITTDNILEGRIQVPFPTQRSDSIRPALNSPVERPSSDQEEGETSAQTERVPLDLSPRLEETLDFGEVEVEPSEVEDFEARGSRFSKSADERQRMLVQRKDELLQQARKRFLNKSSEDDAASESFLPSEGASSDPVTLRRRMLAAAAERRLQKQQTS
UniProt P49189, sequence (P49189 whole entry, looked up): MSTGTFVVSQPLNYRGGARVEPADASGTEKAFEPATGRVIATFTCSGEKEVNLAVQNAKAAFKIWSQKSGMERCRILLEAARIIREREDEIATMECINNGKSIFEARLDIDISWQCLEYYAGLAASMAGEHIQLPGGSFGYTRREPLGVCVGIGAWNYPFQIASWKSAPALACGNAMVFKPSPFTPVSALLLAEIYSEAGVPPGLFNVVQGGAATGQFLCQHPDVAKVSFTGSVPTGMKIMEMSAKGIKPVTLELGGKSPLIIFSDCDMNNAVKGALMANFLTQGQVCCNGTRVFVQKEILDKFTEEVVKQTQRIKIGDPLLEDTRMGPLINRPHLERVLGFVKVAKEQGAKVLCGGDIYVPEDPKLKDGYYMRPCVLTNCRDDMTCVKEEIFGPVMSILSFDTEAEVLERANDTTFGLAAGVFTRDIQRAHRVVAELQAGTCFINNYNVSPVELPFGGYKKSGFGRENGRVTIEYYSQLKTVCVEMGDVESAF
UniProt P18846, sequence (P18846 whole entry, looked up): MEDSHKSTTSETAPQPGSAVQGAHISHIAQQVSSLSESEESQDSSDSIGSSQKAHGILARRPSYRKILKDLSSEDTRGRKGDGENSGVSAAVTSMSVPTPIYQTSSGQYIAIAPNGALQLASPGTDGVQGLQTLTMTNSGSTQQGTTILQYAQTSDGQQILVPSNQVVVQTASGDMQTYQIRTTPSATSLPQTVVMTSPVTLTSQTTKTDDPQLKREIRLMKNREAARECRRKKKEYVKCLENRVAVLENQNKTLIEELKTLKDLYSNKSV
UniProt P31749, sequence (P31749 whole entry, looked up): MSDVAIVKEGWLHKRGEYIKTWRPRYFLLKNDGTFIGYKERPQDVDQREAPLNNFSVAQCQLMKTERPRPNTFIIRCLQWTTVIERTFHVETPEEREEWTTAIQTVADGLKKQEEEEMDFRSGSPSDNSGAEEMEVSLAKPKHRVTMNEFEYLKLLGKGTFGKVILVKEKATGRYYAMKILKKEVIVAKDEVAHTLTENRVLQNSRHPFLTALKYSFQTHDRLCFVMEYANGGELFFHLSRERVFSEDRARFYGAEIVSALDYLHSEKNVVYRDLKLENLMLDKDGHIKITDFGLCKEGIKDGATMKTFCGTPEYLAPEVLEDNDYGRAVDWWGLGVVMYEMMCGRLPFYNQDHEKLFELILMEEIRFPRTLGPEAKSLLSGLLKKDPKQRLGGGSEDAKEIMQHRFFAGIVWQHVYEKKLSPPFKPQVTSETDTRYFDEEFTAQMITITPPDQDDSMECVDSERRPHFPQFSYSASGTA
UniProt Q9UHQ4, sequence (Q9UHQ4 whole entry, looked up): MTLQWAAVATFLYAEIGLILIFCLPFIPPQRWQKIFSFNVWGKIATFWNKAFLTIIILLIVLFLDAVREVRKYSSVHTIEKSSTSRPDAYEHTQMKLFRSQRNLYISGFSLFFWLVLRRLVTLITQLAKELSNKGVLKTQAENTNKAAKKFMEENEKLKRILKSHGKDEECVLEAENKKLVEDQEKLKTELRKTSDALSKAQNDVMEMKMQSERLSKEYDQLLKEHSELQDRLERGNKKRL

ALDH9A1 (UniProt P49189): the log2 fold change in assay [1] was 0.079; in assay [2], 0.051; in [3], -0.024; in assay [4] it was 0; in [5], -0.014; in assay [6], -0.209. Besides, the log2 fold change in assay [7] was -0.014; in [8] it was -0.033; in assay [9], 0.025; in assay [10], 0.055; in assay [11], 0.066.
Take BCLAF1 (UniProt Q9NYF8): the log2 fold change is 0.01 in assay [1]; 0.006 in [2]; 0.003 in [3]; 0.064 in assay [4]; 0.047 in [5]; 0.109 in [6]. Also, the log2 fold change in assay [7] was 0.07; in assay [8] it was -0.361; in [9] it was 0.128; in [10], -0.31; in assay [11], 0.075.
Consider AKT1 (UniProt P31749), for which the log2 fold change in assay [1] was -0.085; in assay [2] it was -0.276; in assay [3], 1.61 (active); in assay [4] it was -0.002; in assay [5] it was 0.201; in assay [6], -0.024. Further, the log2 fold change in [7] is 0.138; in [8], 0.004; in assay [9] it was 0.1; in assay [10], 0.027; in [11] it was -0.04.
For ATF1 (UniProt P18846), the log2 fold change in assay [1] is 0.038; in assay [2], 0.096; in assay [3], 0.063; in assay [4], 0.127; in assay [5], 0.066; in [6], -0.102. The log2 fold change is 0.144 in assay [7]; -0.146 in [8]; 0.372 (active) in assay [9]; -0.091 in [10]; -0.006 in assay [11].
With ARMC10 (UniProt Q8N2F6), the log2 fold change was -0.039 in assay [1]; 0.003 in assay [2]; 0.005 in [3]; 0.028 in assay [4]; 0.005 in [5]; 0.056 in [6]. Besides, the log2 fold change in [7] was 0.096; in assay [8], 0.054; in [9], -0.039; in [10] it was -0.062; in assay [11], -0.001.
Take ARFIP1 (UniProt P53367): the log2 fold change in assay [1] was 0.116; in assay [2], -0.002; in [3], -0.162; in assay [4], 0.062; in [5] it was 0.079; in assay [6], 0.031. Moreover, the log2 fold change in assay [7] is 0.121; in assay [8], -0.011; in assay [9], -0.042; in [10], -0.048; in assay [11] it was -0.109.
For AKAP8L (UniProt Q9ULX6), the log2 fold change in assay [1] was -0.006; in assay [2], 0.153; in assay [3], -0.063; in assay [4], -0.098; in assay [5], 0.01; in [6], 0.088. In addition, the log2 fold change in assay [7] was 0.124; in assay [8] it was -0.012; in assay [9], -0.236; in [10], -0.067; in assay [11], 0.171.
In the case of AFDN isoform 1 (UniProt P55196), the log2 fold change in assay [1] was -0.016; in [2], 0.048; in assay [3] it was -0.043; in assay [4], -0.031; in assay [5], 0.047; in [6], -0.033. The log2 fold change in assay [7] is 0.079; in assay [8], 0.002; in assay [9], -0.054; in assay [10] it was -0.141; in assay [11], -0.028.
In the case of AMFR (UniProt Q9UKV5), the log2 fold change in assay [1] was -0.024; in assay [2], -0.128; in assay [3], -0.115; in [4], -0.075; in assay [5], 0.051; in [6], 0.055. Moreover, the log2 fold change was 0.012 in assay [7]; 0.07 in assay [8]; -0.032 in [9]; 0.021 in assay [10]; -0.059 in assay [11].
Consider BID isoform 2 (UniProt P55957), for which the log2 fold change in assay [1] was 0.032; in [2], 0.019; in assay [3], -0.037; in assay [4], 0.052; in [5], -0.018; in assay [6] it was -0.039. The log2 fold change was 0.006 in assay [7]; -0.008 in assay [8]; 0.042 in assay [9]; 0.005 in [10]; 0.025 in [11].
For BCAP29 isoform 2 (UniProt Q9UHQ4), the log2 fold change in assay [1] was 0.001; in assay [2], 0.049; in [3] it was 0.034; in [4], -0.094; in assay [5], -0.014; in [6] it was -0.064. The log2 fold change was -0.015 in [7]; 0.031 in [8]; -0.043 in [9]; -0.036 in [10]; -0.005 in assay [11].
For the target AKR1C3 (UniProt P42330), the log2 fold change is 0.119 in assay [1]; 0.064 in assay [2]; 0.235 in [3]; -0.032 in [4]; 0.106 in assay [5]; -0.058 in assay [6]. The log2 fold change in assay [7] was 0.049; in [8], 0.126; in assay [9], 0.211; in assay [10], 0.154; in [11], -0.011.
